Results published in PubChem BioAssay (EPA / NIEHS).
Values joined by “and” are separate entries in the source; they are usually repeats but may differ in a detail not shown here. Equal values may be shown once. Records with an inconclusive call do not appear. More than one record can exist for a structure, and the calls need not agree. Active and inactive are the calls of the source. Rule for the calls: active = hit-call score of the fitted dose curve at least 0.9, where 1 is the maximum; inconclusive = response in the unintended direction; inactive = score below 0.9.

Molecular target: Cellular tumor antigen p53 (Homo sapiens) (UniProt P04637)
Sequence (P04637 whole entry, looked up): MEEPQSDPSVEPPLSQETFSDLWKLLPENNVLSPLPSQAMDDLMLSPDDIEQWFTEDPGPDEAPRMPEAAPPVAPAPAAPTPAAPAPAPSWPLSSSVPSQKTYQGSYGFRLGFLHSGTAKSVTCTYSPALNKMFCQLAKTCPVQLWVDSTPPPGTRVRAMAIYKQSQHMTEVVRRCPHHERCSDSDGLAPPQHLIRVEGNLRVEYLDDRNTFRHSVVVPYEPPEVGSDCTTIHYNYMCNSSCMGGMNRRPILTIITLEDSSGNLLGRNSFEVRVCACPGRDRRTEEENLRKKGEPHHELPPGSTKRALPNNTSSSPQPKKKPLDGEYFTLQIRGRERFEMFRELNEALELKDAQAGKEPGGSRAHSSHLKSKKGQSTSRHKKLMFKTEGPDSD
Assay: TOX21_p53_BLA_p3_ratio: Tox21 HCT-116 p53 Agonism Beta-lactamase Assay, Ratio, Phase 3 (AID 2283596)
Excerpt: TOX21_p53_BLA_p3 is a cell-based, single-readout assay that uses HCT116, a human intestinal cell line, […] in a 1536-well plate.TOX21_p53_BLA_p3_ratio is an assay readout measuring reporter gene via receptor activity and designed using inducible reporter (beta lactamase induction) detected with GAL4 b-lactamase reporter gene. The signal is derived from the ratio of cleaved (ch2) to uncleaved (ch1) reporter gene substrate used as the measure of target activity.Data from the assay component TOX21_p53_BLA_p3_ratio was analyzed into 1 assay endpoint. This assay endpoint, TOX21_p53_BLA_p3_ratio, was analyzed in the positive analysis fitting direction relative to DMSO as the negative control and baseline of activity. Using a type of inducible reporter, gain-of-signal activity can be used to understand changes in the reporter gene as they relate to the gene TP53. Furthermore, this assay endpoint can be referred to as a primary readout, because this assay has produced multiple assay endpoints where this ratio serves a reporter gene function to understand target activity. To generalize the intended target to other relatable targets, this assay endpoint is annotated to the DNA binding intended target family, where the subfamily is tumor suppressor.
Thawing Method: Place 14 mL of pre-warmed thaw medium into a 15 mL of conical tub. Remove the vial of cells to be thawed from liquid nitrogen and thaw rapidly by placing at 37C in a water bath with gentle agitation for 1-2 minutes. Decontaminate the vial by wiping with 70% ethanol before opening in a biological safety cabinet. Transfer the vial contents drop-wise into 14 mL of thaw medium in a sterile 15-mL conical tub. Centrifuge cells at 900 rpm for 4 minutes and resuspend in thaw medium. Transfer contents to the T75 tissue culture flask containing Thaw Medium and place flask in a humidified 37C/5% CO2 incubator. Switch to growth medium at first passage.Propagation Method: Aspirate medium, rinse once in DPBS, add 0.25% Trypsin/EDTA and swirl to coat the cell evenly. Add an equal volume of Growth Medium to inactivate Trypsin after 2-3 minutes incubation at 37C. Centrifuge cells at 900 rpm for 4 minutes and resuspend in growth medium. Cell should be passage or fed at least twice a week.Assay Protocol: Harvest cells from culture in growth medium and resuspend in assay medium. 2.2 Dispense 4000 cells/5 uL/well into 1536-well black/clear bottom plates using a Multidrop dispenser. After the cells were incubated at 37C for 5 hours, 23 nL of compounds dissolved in DMSO were transferred to the assay plate by a PinTool resulting in a 217-fold dilution. Incubate the plates for 16 hours at 37C, 5% CO2. Add 1 uL of 6X LiveBLAzer FRET B/G (CCF4-AM) Substrate Mixture to each well using a BioRAPTR dispenser and incubate the plates at room temperature for 2 hours. Measure fluorescence intensity at 460 and 530 nm emission and 405 nm excitation by an Envision detector. Data is expressed as the ratio of 460nm/530nm emissions. Add 4 uL of Cell-titer Glo to each well using BioRAPTR and incubate the plates at room temperature for 2 hours. Measure fluorescence intensity by a VewLux plate reader.

Compound	outcome	AC50
CCCSP(=O)(OCC)Oc1ccc(Br)cc1Cl (stereo not given)	inactive	
C[Si](Cn1cncn1)(c1ccc(F)cc1)c1ccc(F)cc1	inactive	
CCOP(=S)(OCC)OC(Cl)C(Cl)(Cl)Cl (stereo not given)	inactive	
CON=C(C(=O)OC)c1ccccc1CON=C(C)c1cccc(C(F)(F)F)c1		3.12 µM (active)
COP(=O)(OC)C(O)C(Cl)(Cl)Cl (stereo not given)	inactive	
CN(C)NC(=O)CCC(=O)O	inactive	
CC(C)N(C(=O)SCC(Cl)=C(Cl)Cl)C(C)C	inactive	
CCOC(=O)CC(SP(=O)(OC)OC)C(=O)OCC (stereo not given)	inactive	
C#CC(C)(C)NC(=O)c1cc(Cl)cc(Cl)c1	inactive	
N#CSCSC#N		14.9 µM (active) and 8.68 µM (active)
CCCCN(CC)c1c([N+](=O)[O-])cc(C(F)(F)F)cc1[N+](=O)[O-]	inactive	
CCC(=O)Nc1ccc(Cl)c(Cl)c1	inactive	72.7 µM (active)
CCc1cccc(C)c1N(C(=O)CCl)C(C)COC (stereo not given)	inactive	
CNc1cnn(-c2cccc(C(F)(F)F)c2)c(=O)c1Cl	inactive	
C[N+]1(C)CCCCC1	inactive	
CC(C1CC1)C(O)(Cn1cncn1)c1ccc(Cl)cc1 (stereo not given)	inactive	
FC(F)C(F)(F)OCC(Cn1cncn1)c1ccc(Cl)cc1Cl (stereo not given)	inactive	
CSC1=N[C@@](C)(c2ccccc2)C(=O)N1Nc1ccccc1	inactive	
CCOP(=O)(NC(C)C)Oc1ccc(SC)c(C)c1 (stereo not given)	inactive	

Compound	outcome	AC50
CCCCSP(=O)(SCCCC)SCCCC	inactive	
Cc1cc(C2CC2)nc(Nc2ccccc2)n1	inactive	
CCOP(=S)(OCC)SCCSCC	inactive	
CCCOCC(=Nc1ccc(Cl)cc1C(F)(F)F)n1ccnc1		68.1 µM (active)
COc1ccc(C(=CC(=O)N2CCOCC2)c2ccc(Cl)cc2)cc1OC	inactive	
Cc1nn(-c2cc(NS(C)(=O)=O)c(Cl)cc2Cl)c(=O)n1C(F)F	inactive	
CC1=NNC(=O)N(/N=C/c2cccnc2)C1	inactive	
COc1cc(OC)nc(Sc2cccc(Cl)c2C(=O)O)n1	inactive	
CC1(C(=O)Nc2ccc(O)c(Cl)c2Cl)CCCCC1	inactive	
CC[C@H](C)[C@H]1O[C@]2(C=C[C@@H]1C)C[C@@H]1C[C@@H](C/C=C(\C)[C@@H](O[C@H]3C[C@H](OC)[C@@H](O[C@H]4C[C@H](OC)[C@@H](NC)[C@H](C)O4)[C@H](C)O3)[C@@H](C)/C=C/C=C3\CO[C@@H]4[C@H](O)C(C)=C[C@@H](C(=O)O1)[C@]34O)O2		54.1 µM (active)
CC(=NC#N)N(C)Cc1ccc(Cl)nc1	inactive	
CNC(=O)ON=C(SC)C(=O)N(C)C	inactive	
COP(=O)(NC(C)=O)SC (stereo not given)	inactive	
CCC(CC)Nc1c([N+](=O)[O-])cc(C)c(C)c1[N+](=O)[O-]	inactive	
CCOP(=S)(OCC)Oc1cc(C)nc(C(C)C)n1	inactive	67.9 µM (active)
CNC(=O)Oc1cccc2c1OC(C)(C)O2	inactive	
Nc1nc(N)nc(NC2CC2)n1	inactive	
CN(C)C(=O)Nc1cccc(C(F)(F)F)c1	inactive	
O=c1ccc(=O)[nH][nH]1	inactive	
